Experimental data as given in PubChem BioAssay AID1745847 (National Center for Advancing Translational Sciences (NCATS), 2022).
The whole screen tested about 2,100 compounds, of which about 670 (32%) were called active. Inconclusive results (about 50%) are left out. The list shows a part of the results. A number with no mark means an inactive call. Calls come from the whole dose curve; as a rule, active = well fitted inhibition curve with a large enough effect; inconclusive = small, poorly fitted or top-dose-only effect; inactive = no such curve, though single readings can be large or run the other way.

Test: CMV-Luciferase Counterscreen for Inhibitors of ATXN expression; note: nearly all actives have a fitted effect of over 55% in size
Conditions: HEK-293 CMV-luciferase reporter, luminescence, 24 h; series mostly up to 57.5 µM; activity change, negative = inhibition: at the top concentration
% is set by controls: 0 for no effect and ±100 for the full control effect; potency is the fitted concentration of half-maximal effect.

Structure (SMILES)	Potency	activity change, negative = inhibition
CC(=O)NC(c1ccc2ccccc2c1)c1ccc2cccnc2c1O (stereo not given)	0.355 µM (active)	
COc1cnc(-c2ccccn2)nc1NC(C)C	8.91 µM (active)	
COc1ccc(CC(N)c2csc(NC(=O)c3ccccc3OC)n2)cc1 (stereo not given)		-21.7%
NC(=Nc1nc(-c2ccccn2)cc2ccccc12)c1ccccn1	0.0398 µM (active)	
CCCCn1c(SCC(=O)Nc2cc(NC(=O)c3ccco3)ccc2C)nc2ccccc2c1=O		-9.45%
CC(=O)c1cccc(-c2csc3ncnc(Sc4nnnn4C)c23)c1	8.91 µM (active)	
O=c1c(O)c(-c2ccccc2)oc2ccccc12		-28.6% [at 11.4 µM]
Cc1ccc(C(=O)N/N=C/c2nc3ccccc3n2C)cc1		-21.7%
COc1ccc(C(=O)c2sc(Nc3ccccc3)nc2N)cc1OC		129%
Cn1c(SCC(=O)Nc2cc(Cl)cc(Cl)c2)nnc1-c1ccc2nonc2c1		-10.7% [at 11.4 µM]
Oc1cccc(C(O)CNCc2ccc(-c3ccccc3)cc2)c1 (stereo not given)		-30%
N#CC1=C(N)N2C(=C(C#N)C1c1ccc(Br)cc1)Nc1ccccc12 (stereo not given)	0.631 µM (active)	
FC(F)(F)c1cc(-c2ccccn2)nc2cc(-c3ccccc3)nn12		-0.328%
O=S(=O)(c1ccccc1)N1CCN(c2ccnc3cc(Cl)ccc23)CC1	22.4 µM (active)	
CCc1nc2ccc(C(=O)Nc3cccc(NS(C)(=O)=O)c3)cn2c1N(CC)Cc1cccc(Br)c1	31.6 µM (active)	
CC(=O)N1c2ccc(S(=O)(=O)N3CCC(C(=O)Nc4cccc(C(F)(F)F)c4)CC3)cc2CC1C (stereo not given)	8.91 µM (active)	
Cc1c(CC(=O)NCCCC(=O)O)c(=O)oc2cc3c(cc12)CCC(C)(C)O3	11.2 µM (active)	
COc1ccccc1C(=O)NNC(=S)NC(=O)c1ccco1	7.94 µM (active)	
Nc1nonc1-n1nnc(C(=O)N/N=C/c2ccccc2O)c1CN1CCCC1	10 µM (active)	
CCCCC(=O)NC(c1ccc(Cl)cc1Cl)c1ccc2cccnc2c1O (stereo not given)	0.794 µM (active)	

Structure (SMILES)	Potency	activity change, negative = inhibition
Cc1ccc(C(=O)N/C(=C/c2ccc(-c3ccc([N+](=O)[O-])cc3)o2)C(=O)NCCCN(C)C)cc1		-11.5%
O=[N+]([O-])c1cc(CN2CCN(c3ccccc3)CC2)c(O)c2ncccc12	7.94 µM (active)	
CCOC(=O)/C=C/C(=O)Nc1ccc(Oc2ccccc2)cc1		-6.32% [at 11.4 µM]
Cc1cc(C)nc(N/N=C2/CCCC/C2=C\c2ccccc2)n1	3.16 µM (active)	
CCOc1ccc(NC(=O)Nc2nnc(CC(=O)NCc3ccccc3)s2)cc1		-1.51%
COc1cccc2c1C1COC3C4CC(C(=O)O)C(C(C2)N13)N4C (stereo not given)	12.6 µM (active)	
CN(C)CCNC(=O)c1cccc(-c2cnc3c(NC=O)cc(-c4cccc(C(F)(F)F)c4)cn23)c1	22.4 µM (active)	
CCN1CCN(CCCNC(=O)c2ccc(/C=C3/Sc4ccccc4N(Cc4ccccc4F)C3=O)cc2)CC1		12.2%
O=c1c2c(nc3c(-c4cccc(Br)c4)c[nH]n13)CCCC2	3.55 µM (active)	
CC(C)CCNC(=O)COc1cccc2c1OC(C)(C)C2		-14.5%
CCn1c2ccccc2c2cc(C3C(C#N)=C(N)Oc4n[nH]c(COC)c43)ccc21 (stereo not given)	2.82 µM (active)	
Cc1cccc(NC(c2ccc(C)s2)c2ccc3ccc(C)nc3c2O)n1 (stereo not given)		21.1%
CCOC(=O)N1CCN(c2ncnc3c2[nH]c2ccc(F)cc23)CC1	3.55 µM (active)	
COc1ccc(N=Cc2cc3c(cc2O)OC(N)=C(C#N)C3c2ccccc2)cc1 (stereo not given)		-22.6% [at 11.4 µM]
CCOC(=O)c1ccc(N=c2sc(C(=O)OC)cc(=O)n2-c2ccc(C(=O)OCC)cc2)cc1		-3.07% [at 11.4 µM]
O=c1nc(N/N=C/c2ccccn2)cn[nH]1	14.1 µM (active)	
COc1ccc(Cc2nnc(N/N=C/c3ccccc3O)[nH]c2=O)cc1OC	1.41 µM (active)	
COC(=O)c1c(NC(=O)/C=C/C(=O)O)sc(C)c1-c1ccc(C(C)C)cc1	14.1 µM (active)	
CN(Cc1ccccc1)C1=CC(=[N+]2CCCC2)CC(C)(C)C1	0.447 µM (active)	
Cn1nccc1C(=O)N1CCCC(C(=O)c2cccc3ccccc23)C1 (stereo not given)		-16.4%

Structure (SMILES)	Potency	activity change, negative = inhibition
COc1cc([N+](=O)[O-])cc(/C=N/NC(=O)C(C)Nc2cccc3ccccc23)c1O (stereo not given)		8.76% [at 11.4 µM]
CC1(C)Cc2c(ccc3ccccc23)C2=C(C(=O)N3CCCC3)C(=O)C(=O)N21		-5.36%
CCC(C)n1cnc2c(c1=O)c1nc3ccccc3nc1n2-c1ccc2c(c1)OCCO2 (stereo not given)		2.65%
CCSc1nc2ccccc2n1C(=O)/C=C\c1ccc(OC)c(OC)c1	14.1 µM (active)	
COc1ccc(NS(=O)(=O)c2ccc(C(=O)Nc3c(C)n(C)n(-c4ccccc4)c3=O)cc2)cc1		0.165% [at 11.4 µM]
CC(C)(O)C#Cc1ccc([C@@H]2C[C@H]3CN(c4ccccc4)C(=O)[C@]34CCCN24)s1		51.4%
CCCCC(=O)N(C)c1c(CC)nc2c(OCc3ccc(Cl)cc3Cl)cccn12	3.55 µM (active)	
CCN1CCN(C(=S)c2ccc(-c3ccccc3)cc2)CC1	2 µM (active)	
Cc1ccc(C(=O)O)cc1N1C(=O)c2cccc3c([N+](=O)[O-])ccc(c23)C1=O		4.18%
CC[n+]1c(/C=C/c2c[nH]c3ccccc23)ccc2cc(C)ccc21	35.5 µM (active)	
Cc1cc2sc3ccc(C#CC4(O)CCCCC4)cc3c(=O)c2cc1C	0.0316 µM (active)	
CN1CCC(N(C)C(=O)c2ccc(Cl)c(S(=O)(=O)N3CCc4ccccc43)c2)CC1		-24.7%
CCc1nc2c(OCc3ccc(Cl)cc3Cl)cccn2c1N(C=O)Cc1ccc(OC)cc1	3.16 µM (active)	
Cc1ccc(S(=O)(=O)N2CCc3ccccc3CC2)cc1	0.794 µM (active)	
CN(C)CCNc1ncnc2c1sc1nc(N3CCCC3)c3c(c12)CC(C)(C)OC3		42.2%
O=C(N/N=C/c1cc(Br)ccc1O)C(c1ccncc1)N1CCOCC1 (stereo not given)	10 µM (active)	
CCN1CCN(C2=C(NS(=O)(=O)c3ccc(C)cc3)C(=O)c3ccccc3C2=O)CC1	3.55 µM (active)	
Cc1ccc2nc(N(CCCN(C)C)C(=O)c3ccc(S(=O)(=O)N4CCCCCC4)cc3)sc2c1		-18.5% [at 11.4 µM]
Cc1ccccc1NC(=O)Nc1nc(C(N)C2CCCCC2)cs1 (stereo not given)		-17.1%
N#Cc1nc(COc2ccc(-c3ccccc3)cc2)oc1NCc1cccnc1	3.55 µM (active)	
